Hits are enriched below; roughly 3% of the tested compounds scored in any of these assays.
Statin myotox sup – protects C2C12 myotubes from simvastatin toxicity; 330,000 tested, 0.78% active; rescue of ATP level, % at 7.49 µM; ATP luminescence, 48 h; scaled: DMSO 0, geranylgeraniol control 100;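 active = mean ATP rescue above about 67%, or every replicate alone reaching that limit, limit read from the data, passing the limit was not always enough; inconclusive = no clear call, values can overlap the other calls; inactive = mean under the limit and some replicate under it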;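 also: myotubes were challenged with 10 µM simvastatin during compound exposure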
Wnt act – activators of Wnt/beta-catenin signaling. Wnt/beta-catenin reporter cell assay, activator, plate reader. activation, % at 9.35 µM. 300,000 tested, 1.2% active. AID 743398; in the data active = activation above about 30%, passing the limit was not always enough; inconclusive = no clear call, values can overlap the other calls;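 also: 0% = neutral control wells and 100% = positive control wells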
MITF act – increases MITF-driven TRPM1 promoter luciferase signal. SK-MEL-5 TRPM1-promoter luciferase, 24 h; % of positive control, neutral wells = 0. activation, % at 12.5 µM. 300,000 tested, 0.75% active;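 active = mean activation of at least 80% with every replicate also reaching 80%; inconclusive = mean reaches 80% but some replicate falls short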;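 also: 0% = neutral control wells and 100% = parthenolide positive control wells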
esBAF inh – blocks esBAF chromatin remodeling in mouse ES cells; 350,000 tested, 2% active; reporter increase, % at 12.5 µM; Bmi1-luciferase knock-in reporter, 24 h; 100% = twice the neutral-well signal; AID 602393; in the data active = activation above about 40%; inconclusive = no clear call, values can overlap the other calls;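 also: 0% = median of the plate's neutral control wells and 100% = double that signal; a rise in the Bmi1 reporter signal indicates esBAF inhibition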
* = called active by the depositor; ? = inconclusive; / = no result given.

SMILES	Statin myotox sup	Wnt act	MITF act	esBAF inh
O=C(NCC1CCCN1S(=O)(=O)c1cccs1)C(=O)Nc1ccccc1Cl (stereo unspecified)	13.9	3.9	29.0	50.7*
N[C@H]1CC[C@H](CCn2cc(-c3ccccn3)nn2)O[C@@H]1CO	0.0	/	/	1.2
O=C(Nc1ccc(-c2nc3cccnc3s2)cc1)c1cccnc1Cl	0.8	37.7*	53.5	-6.7
CCCCC(=O)NNC(=S)NC(=O)CCC	112.1*	/	-3.1	-6.6
Cc1noc(C)c1NC(=O)N(C)C[C@@H]1Oc2ccc(NC(=O)Nc3ccc(F)cc3)cc2CC(=O)N([C@@H](C)CO)C[C@H]1C	7.7	/	/	-2.5
O=C(Nc1ccc2c(c1)OCCO2)c1cc2sccc2n1Cc1ccc(F)cc1	-2.1	5.1	22.0	27.7
CNc1nc(C)c(C(=O)OCc2ccccc2)s1	2.2	14.4	/	75.2*
C[C@@H]1CN([C@@H](C)CO)C(=O)c2cc(-c3ccc(C#N)cc3)cnc2O[C@@H]1CN(C)Cc1cncnc1	13.8	/	/	-13.1
O=C(Nc1ccc2c(c1)OCCO2)c1oc2ccccc2c1NC(=O)C1CC1	/	4.9	1.1	/
CCC(=O)Nc1ccc2c(c1)C(=O)N(C)C[C@H](OC)[C@@H](C)CN(C(=O)CN(C)C)[C@H](C)CO2	13.4	/	/	1.0
C/C=C/c1cnc2c(c1)C(=O)N([C@H](C)CO)C[C@H](C)[C@H](CN(C)C(=O)C1CC1)O2	-11.1	/	/	-4.4
CCNC(=O)C[C@@H]1CC[C@H]2[C@@H](COC[C@@H](O)CN2C(=O)Nc2ccc3c(c2)OCO3)O1	-4.7	/	/	?
C/C(=N/NC(=O)c1ccco1)c1ccc(NC(=O)c2ccc(F)cc2)cc1	0.6	48.4*	54.3	88.7*
Cc1ccc(C2NC(=S)N3C(c4ccc(C)cc4)NC(=S)N23)cc1 (stereo unspecified)	-15.4	6.0	/	61.1*
CCOc1c(S(=O)(=O)N2CCCC2)ccc(Cl)c1Cl	121.6*	-4.2	-0.7	3.2
Cc1noc(C)c1NC(=O)N(C)C[C@@H]1Oc2c(NC(=O)c3ccncc3)cccc2C(=O)N([C@H](C)CO)C[C@H]1C	30.9	/	/	-0.7
CCCc1cc2c(cc1NC(=O)c1ccc(C)cc1)OCO2	91.5*	/	2.5	27.9
O=C1CCCC2=C1C(c1cccs1)Nc1ccc3ncccc3c12 (stereo unspecified)	139.1*	/	0.8	3.4
CCOC(=O)c1ccc2[nH]c(C)cc(=O)c2c1	4.6	/	3.4	3.7
COc1ccc2nc(NC(=O)c3ccoc3C)sc2c1	-278.8	11.6	25.2	-22.6
COCCCC1CCN(C(=O)c2cc(COc3cc(C)ccc3C)on2)CC1	2.0	29.4	?	104.3*
CC(C)c1ccc(NC(=O)[C@H]2CSCN2C(=O)[C@@H]2CCC(=O)N2)cc1	109.5*	1.4	10.2	2.9
O=C(c1ccc(F)cc1F)N1CCCC(c2nc(-c3cccs3)no2)C1 (stereo unspecified)	-2.4	-0.7	1.9	7.5
[O-]/[N+](=C\c1ccco1)c1ccc(Cl)cc1	0.0	25.9	57.8	88.2*
Cc1ccc(NC(=O)c2ccc3snnc3c2)cc1	/	-0.5	50.9	/
SMILES	Statin myotox sup	Wnt act	MITF act	esBAF inh
O=C(C=Cc1ccccc1O)c1ccccc1O	2.8	16.3	-20.0	62.8*
C=CCn1c(-c2cccs2)nc2nc3ccccc3nc21	-9.9	3.9	9.4	46.5*
Cc1ccc(Cl)cc1NC(=O)Cn1cccc1	80.5*	-0.1	-0.4	-3.6
CC(=O)Nc1cc(-c2nn(C)c(=O)c3ccccc23)ccc1N1CCOCC1	105.7*	1.1	1.9	-2.4
C[C@@H]1CN([C@@H](C)CO)C(=O)c2cccc(NS(=O)(=O)c3ccc(F)cc3)c2O[C@@H]1CN(C)Cc1ccc(C(F)(F)F)cc1	4.7	/	/	3.3
COc1ccc(NC(=O)/C=C/c2ccco2)cn1	7.8	?	118.0*	43.7*
CO[C@H]1CN(C)C(=O)c2cc(C#N)ccc2OC[C@H]2O[C@H](CC[C@H]2OC)CCN(C)C(=O)[C@H]1C	-0.8	/	/	11.2
O=c1[nH]c(-c2ccc(-c3cccc(Cl)c3)o2)nc2ccccc12	-39.2	?	104.1*	57.8*
CCOC(=O)c1sc2nc3c(cc2c1N)COC(C)(C)C3	/	53.2*	?	/
Cc1cccc(-n2ncc3c(NCCCn4ccnc4)ncnc32)c1	-23.2	-2.5	/	49.0*
Cc1ccccc1OCc1nc(-c2ccc(NC(=O)c3cccs3)cc2)no1	/	29.5	56.8	/
CCSc1nnc(NC(=O)COc2ccccc2[N+](=O)[O-])s1	0.2	4.8	21.7	48.6*
C[C@@H]1CN([C@@H](C)CO)S(=O)(=O)c2ccc(C#CC3CC3)cc2O[C@H]1CN(C)Cc1cccnc1	-48.1	/	/	-3.5
CS(=O)(=O)Nc1ccc2c(c1)[C@H]1C[C@H](CC(=O)NCc3cccnc3)O[C@H](CO)[C@H]1O2	-3.5	/	/	0.2
Cc1cc(Br)ccc1OCc1nc(-c2cccnc2)no1	-13.3	38.0*	/	84.9*

From PubChem BioAssay
